Measurements taken from PubChem BioAssay AID1159580 (chemical genetic matrix, 2015).
The campaign covered roughly 5,500 compounds. About 2,000 (36%) were called active. Another 18% or so got no clear call; they are omitted. Rule as the data show it: active = normalized growth mostly below about 0.91 (no sharp cut-off); inconclusive = no clear call, values can overlap the other calls; inactive = mostly above about 0.92. This is one part of the list.

Assay: chemical genetic growth profiling, strain panel (AID 1159580);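 also: tested at 20 µM; growth read once vehicle control cultures reached saturation at 30 °C; 1 = growth at the plate median or of vehicle wells; lower values mean less growth of the strain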
Conditions: growth OD

Measured: normalized growth

Cc1nnc(NS(=O)(=O)c2ccc(N)cc2)s1
inactive: S. cerevisiae deletion strains, locus YKL009W, strain mrt4, active compounds read low 1.05 | S. cerevisiae deletion strains, locus YKL068W, active compounds read low 0.996 | S. cerevisiae deletion strains, locus YKL085W, strain MDH1 (second series), active compounds read low 0.998 | S. cerevisiae deletion strains, locus YKL085W, strain MDH1, active compounds read low 0.998 | S. cerevisiae deletion strains, locus YKL160W, strain elf1, active compounds read low 1.01 | S. cerevisiae deletion strains, locus YKL190W, strain CNB1, active compounds read low 1.02 | S. cerevisiae deletion strains, locus YKR001C, strain vps1, active compounds read low 1.02 | S. cerevisiae deletion strains, locus YKR026C, strain gcn3, active compounds read low 1.01 | S. cerevisiae deletion strains, locus YKR091W, strain srl3, active compounds read low 0.99 | S. cerevisiae deletion strains, locus YLL001W, strain dnm1, active compounds read low 0.995 | S. cerevisiae deletion strains, locus YLL026W, active compounds read low 0.998 | S. cerevisiae deletion strains, locus YLL041C, strain sdh2, active compounds read low 1 | S. cerevisiae deletion strains, locus YLR027C, strain aat2, active compounds read low 1.01 | S. cerevisiae deletion strains, locus YLR039C, strain RIC1, active compounds read low 1.09 | S. cerevisiae deletion strains, locus YLR058C, strain SHM2, active compounds read low 1.01 | S. cerevisiae deletion strains, locus YLR102C, strain apc9, active compounds read low 0.985 | S. cerevisiae deletion strains, locus YLR113W, strain HOG1, active compounds read low 0.966 | S. cerevisiae deletion strains, locus YLR221C, strain rsa3, active compounds read low 1.01 | S. cerevisiae deletion strains, locus YLR258W, strain gsy2, active compounds read low 0.997 | S. cerevisiae deletion strains, locus YLR262C, strain YPT6 (second series), active compounds read low 0.99 | S. cerevisiae deletion strains, locus YLR262C, strain YPT6, active compounds read low 1.07 | S. cerevisiae deletion strains, locus YLR268W, strain sec22, active compounds read low 1.04 | S. cerevisiae deletion strains, locus YLR320W, strain mms22, active compounds read low 0.99 | S. cerevisiae deletion strains, locus YLR330W, strain CHS5, active compounds read low 1.01 | S. cerevisiae deletion strains, locus YLR342W, strain FKS1 (second series), active compounds read low 1.04 | S. cerevisiae deletion strains, locus YLR342W, strain FKS1, active compounds read low 0.996 | S. cerevisiae deletion strains, locus YLR357W, strain rsc2, active compounds read low 1.03 | S. cerevisiae deletion strains, locus YLR370C, strain arc18, active compounds read low 1.01 | S. cerevisiae deletion strains, locus YLR371W, strain rom2, active compounds read low 0.984 | S. cerevisiae deletion strains, locus YLR384C, strain iki3, active compounds read low 1 | S. cerevisiae deletion strains, locus YLR418C, strain cdc73, active compounds read low 1.04 | S. cerevisiae deletion strains, locus YML016C, strain PPZ1, active compounds read low 1.01 | S. cerevisiae deletion strains, locus YML032C, strain rad52, active compounds read low 1.01 | S. cerevisiae deletion strains, locus YML120C, strain ndi1, active compounds read low 0.987 | S. cerevisiae deletion strains, locus YML124C, strain tub3, active compounds read low 1 | S. cerevisiae deletion strains, locus YMR058W, strain fet3, active compounds read low 0.998 | S. cerevisiae deletion strains, locus YMR078C, strain ctf18, active compounds read low 0.991 | S. cerevisiae deletion strains, locus YMR125W, strain sto1, active compounds read low 0.998 | S. cerevisiae deletion strains, locus YMR129W, active compounds read low 1.01 | S. cerevisiae deletion strains, locus YMR205C, strain PFK2, active compounds read low 1 | S. cerevisiae deletion strains, locus YMR223W, strain ubp8, active compounds read low 0.997 | S. cerevisiae deletion strains, locus YMR231W, strain pep5, active compounds read low 1 | S. cerevisiae deletion strains, locus YMR263W, strain SAP30, active compounds read low 1.01 | S. cerevisiae deletion strains, locus YMR307W, strain GAS1, active compounds read low 0.987 | S. cerevisiae deletion strains, locus YNL067W, strain RPL9B, active compounds read low 1.02 | S. cerevisiae deletion strains, locus YNL071W, strain lat1, active compounds read low 0.993 | S. cerevisiae deletion strains, locus YNL128W, strain TEP1, active compounds read low 1.03 | S. cerevisiae deletion strains, locus YNL153C, strain GIM3, active compounds read low 1.01 | S. cerevisiae deletion strains, locus YNL183C, strain NPR1, active compounds read low 0.953 | S. cerevisiae deletion strains, locus YNL209W, strain ssb2, active compounds read low 1.01 | S. cerevisiae deletion strains, locus YNL233W, strain BNI4, active compounds read low 1.01 | S. cerevisiae deletion strains, locus YNL248C, strain rpa49, active compounds read low 1.01 | S. cerevisiae deletion strains, locus YNL250W, strain rad50, active compounds read low 1.01 | S. cerevisiae deletion strains, locus YNL271C, strain bni1, active compounds read low 1 | S. cerevisiae deletion strains, locus YNL298W, strain CLA4, active compounds read low 1.03 | S. cerevisiae deletion strains, locus YNL307C, strain MCK1, active compounds read low 1 | S. cerevisiae deletion strains, locus YNL322C, strain KRE1 (second series), active compounds read low 0.999 | S. cerevisiae deletion strains, locus YNR049C, strain mso1, active compounds read low 1 | S. cerevisiae deletion strains, locus YNR052C, strain pop2, active compounds read low 0.989 | S. cerevisiae deletion strains, locus YOL006C, strain TOP1, active compounds read low 1.04 | S. cerevisiae deletion strains, locus YOL012C, strain htz1 0.962 | S. cerevisiae deletion strains, locus YOL147C, strain pex11, active compounds read low 0.986 | S. cerevisiae deletion strains, locus YOR001W, strain rrp6, active compounds read low 1 | S. cerevisiae deletion strains, locus YOR061W, strain CKA2, active compounds read low 1.01 | S. cerevisiae deletion strains, locus YOR069W, strain VPS5, active compounds read low 1.01 | S. cerevisiae deletion strains, locus YOR070C, strain gyp1, active compounds read low 1.01 | S. cerevisiae deletion strains, locus YOR080W, strain dia2, active compounds read low 1 | S. cerevisiae deletion strains, locus YOR083W, strain WHI5, active compounds read low 0.978 | S. cerevisiae deletion strains, locus YOR106W, strain vam3, active compounds read low 1.02 | S. cerevisiae deletion strains, locus YOR136W, strain idh2, active compounds read low 0.992 | S. cerevisiae deletion strains, locus YOR144C, strain elg1, active compounds read low 0.992 | S. cerevisiae deletion strains, locus YOR184W, strain ser1, active compounds read low 1.01 | S. cerevisiae deletion strains, locus YOR231W, strain MKK1, active compounds read low 1.01 | S. cerevisiae deletion strains, locus YOR265W, strain rbl2, active compounds read low 1 | S. cerevisiae deletion strains, locus YOR270C, strain vph1, active compounds read low 1.02 | S. cerevisiae deletion strains, locus YOR290C, strain snf2, active compounds read low 1 | S. cerevisiae deletion strains, locus YOR316C, strain cot1, active compounds read low 0.99 | S. cerevisiae deletion strains, locus YPL051W, strain arl3, active compounds read low 1 | S. cerevisiae deletion strains, locus YPL078C, strain atp4, active compounds read low 0.999 | S. cerevisiae deletion strains, locus YPL106C, strain sse1, active compounds read low 1.02 | S. cerevisiae deletion strains, locus YPL240C, strain hsp82, active compounds read low 1.02 | S. cerevisiae deletion strains, locus YPL241C, strain CIN2, active compounds read low 1.01 | S. cerevisiae deletion strains, locus YPL256C, strain CLN2, active compounds read low 0.979 | S. cerevisiae deletion strains, locus YPR119W, strain clb2, active compounds read low 0.989 | S. cerevisiae deletion strains, locus YPR141C, strain kar3, active compounds read low 1.01 | S. cerevisiae deletion strains, locus YPR163C, strain tif3, active compounds read low 0.992 | S. cerevisiae deletion strains, locus YPR167C, strain met16, active compounds read low 0.997 | S. cerevisiae deletion strains, strain wtn01, active compounds read low 1.02 | S. cerevisiae strains, strain wild type, active compounds read low 1.01
